# Assay outcomes as filed in PubChem BioAssay.
# sEH inhibitor – inhibitors of human soluble epoxide hydrolase; AID 707; 91,000 tested, 0.34% active; recombinant human sEH enzymatic activity assay; inhibition, % at 2 µM; P34913; in the data active = inhibition above about 80%
# Target sequence (P34913 whole entry, looked up): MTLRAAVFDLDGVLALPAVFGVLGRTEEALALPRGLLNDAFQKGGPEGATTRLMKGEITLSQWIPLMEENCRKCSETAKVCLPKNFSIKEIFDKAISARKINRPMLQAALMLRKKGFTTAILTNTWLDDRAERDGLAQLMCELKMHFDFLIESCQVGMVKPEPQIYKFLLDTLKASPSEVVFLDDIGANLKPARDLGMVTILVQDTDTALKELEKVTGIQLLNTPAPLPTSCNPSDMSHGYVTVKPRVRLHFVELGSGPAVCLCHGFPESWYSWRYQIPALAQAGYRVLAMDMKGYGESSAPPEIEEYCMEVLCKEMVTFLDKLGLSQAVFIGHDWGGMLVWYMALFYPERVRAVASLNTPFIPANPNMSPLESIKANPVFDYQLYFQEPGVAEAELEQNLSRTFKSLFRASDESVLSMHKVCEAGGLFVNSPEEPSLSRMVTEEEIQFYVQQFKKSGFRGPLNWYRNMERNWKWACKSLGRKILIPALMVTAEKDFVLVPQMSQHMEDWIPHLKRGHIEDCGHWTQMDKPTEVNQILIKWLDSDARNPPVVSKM
# MRP1 act – MRP-1 activation | 140,000 tested, 0.61% active | H69AR cells + doxorubicin, viability rescue, CellTiter-Glo | viability increase, % at 10 µM;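 active = viability gain under doxorubicin at or above a set limit, the compound median plus 3 SD, cut at about 4.7% in these data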;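 note: MRP-1 overexpressing cells given doxorubicin 25 µM after compound pretreatment; 18-22 h compound pretreatment then 72 h with doxorubicin before readout; 0% = doxorubicin-only wells and 100% = vehicle-treated cells without doxorubicin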
# MRP resist rev – compounds reversing MRP-mediated drug resistance. H69AR cells + 2 uM doxorubicin, CellTiter-Glo, 72 h. 85,000 tested, 0.04% active. AID 602. differential viability (reversal), % at 10 µM;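 active = viability drop by adding the cancer drug above about 55%, with treated viability meeting a 40% cutoff, limit read from the data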;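 note: viability without doxorubicin minus viability with 2 µM doxorubicin for each compound; larger differential means the compound sensitizes cells more to doxorubicin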
# SDO1 yeast rescue – restores growth of sdo1-depleted yeast; S. cerevisiae sdo1-depleted JHY4D growth rescue, OD600 30 h; active compounds read high; pdr5 snq2 efflux-pump mutant strain; z-score at 10 µM; 140,000 tested, 0.21% active; AID 817;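 active = z-score above 3 at both the 24 hr and the 30 hr optical density reads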;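 note: z-score against mean and SD of all compound wells on the same plate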
# Phagocytosis inh – inhibitors of macrophage phagocytosis; J774A.1 macrophage IgG-bead phagocytosis, imaging; inhibition, % at 5 µM; 110,000 tested, 0.07% active; AID 1029;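 active = inhibition above the mean of the plate negative controls plus 5 SD, cut at about 13% in these data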;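 note: phagocytic index as fraction of beads internalized from green versus red external bead signal; plate controls were DMSO negative control for no effect and cytochalasin-D positive control for full effect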
# sEH act – increases human soluble epoxide hydrolase activity. activation, % at 2 µM. 91,000 tested, 0.04% active. P34913. purified human sEH enzymatic activity, activator screen; in the data active = activation above about 37%
# An asterisk follows results filed as active; · = no result given; [ ] = dose if it differs, or a comment. An excerpt weighted towards active compounds, which were near 1% of everything screened.
SMILES,sEH inhibitor,MRP1 act,MRP resist rev,SDO1 yeast rescue,Phagocytosis inh,sEH act
NNC(=O)c1cccc(COc2cccc(Br)c2)c1,82*,1,·,-0.66,·,-81
Fc1ccc(N2CCN(c3ncnc4c3nnn4Cc3ccccc3Cl)CC2)cc1,11,5.0*,-1,-1,·,-7
CCN(CC)CC(C)OC(=O)COc1ccc(OC)cc1 (stereo unspecified),-4,-3,4,0.5,·,7
N#Cc1nc(COc2ccc(Br)cc2)oc1N1CCCC1,10,7.3*,-7,-1,-2,-8
CSc1nc2c(ccc3ccccc32)o1,2,4.9*,5,-0.22,·,-3
CNC(=S)Nc1ccc(C)cc1,·,11*,·,0.3,0,·
N#CCCNC(=O)Cn1c(COc2ccc(Cl)cc2)nc2ccccc21,·,5.6*,·,1.8,·,·
COc1ccc2cc3cc(C(=O)NC(C)C)oc3nc2c1,-14,-1,17,0.43,1,9
Cc1nn(-c2ccccc2)c(/N=C/c2ccc(O)cc2)c1-c1ccccc1,·,-1,·,-0.02,-6,·
CN(C)c1ccc(C(=O)c2ccccc2)cc1,0,-1,21,0.58,0,-1
COc1ccc(CN2C(=O)c3cccnc3C2Nc2ccc(C)cc2)cc1 (stereo unspecified),7,-1,23,0.35,-2,-5
COc1cc(S(=O)(=O)Nc2cccc(C)c2)ccc1NC(=O)c1ccncc1,·,5.2*,·,0.86,·,·
N#Cc1nc(COc2ccc(Br)cc2)oc1N1CCCCCC1,3,6.5*,8,-1.6,0,-4
Cc1cc(C(=O)COC(=O)c2ccc3c(c2)OCO3)c(C)n1Cc1cccs1,-2,5.6*,4,-1.3,-1,4
C=CCN(C(=O)CNS(=O)(=O)c1ccccc1)C(C(=O)NCCOC)c1ccncc1 (stereo unspecified),·,-1,5,0.39,-4,·
NC(=O)[C@@H]1CCNc2c(I)cc([N+](=O)[O-])cc2C(=O)N[C@@H](CCC(=O)O)C(=O)N[C@@H](CO)C(=O)N1,·,-1,·,0.58,·,·
CC(=O)NN1C(=O)/C(=C\c2ccc(C)cc2)SC1=S,7,11*,·,-1.2,·,-5
Cc1c(-c2ccccc2)sc(N)c1C(=O)N1CCOCC1,11,0,12,1.9,-1,-10
COc1ccc(C2CC(c3ccc(Br)cc3)Nc3nc(N)nn32)cc1 (stereo unspecified),-4,1,12,0.46,0,5
CC1(c2ccc(Cl)cc2Cl)OCC(Cn2ccnc2)O1 (stereo unspecified),3,-2,-33,0.4,0,-5
O=C(NC(=S)Nc1nc(-c2ccccc2)cs1)c1cncc(Br)c1,9,6.8*,·,0.86,·,-8
COc1ccc(NS(=O)(=O)c2cc(NC(=O)CNC(=O)c3cccc(OC)c3)ccc2C)cc1,·,0,·,0.18,-4,·
CC(C)CNC(=O)c1c(N)n(/N=C/c2ccccn2)c2nc3ccccc3nc12,-5,5.1*,35,-2,-5,8
CC1=C(C(=O)OC(C)C)C(c2cccc(F)c2)N2C(=O)C(C)SC2=N1 (stereo unspecified),-7,5.3*,-1,-0.95,-1,9
CC1=C(C(=O)Nc2ccccc2C)C(c2ccc(C)o2)N2C(=O)CSC2=N1 (stereo unspecified),-4,7.3*,3,0.96,-1,5
SMILES,sEH inhibitor,MRP1 act,MRP resist rev,SDO1 yeast rescue,Phagocytosis inh,sEH act
Cc1ccc(-n2[nH]c(C)c(/C=C3/C=Nc4ccccc43)c2=O)cc1C,6,-2,-22,-0.74,·,-5
O=C1c2ccccc2S(=O)(=O)N1CC1CC(c2ccccc2)=NO1 (stereo unspecified),-2,1,-4,1.5,-1,4
O=C(NCCSCc1ccco1)Nc1cccc(Cl)c1,80*,-2,8,-0.14,-1,-80
O=C(NCc1cccc(C(F)(F)F)c1)C1CCN(c2ncccn2)CC1,25,-1,-4,-0.27,0,-25
Cc1onc(-c2c(F)cccc2Cl)c1C(=O)Nc1sc2c(c1C#N)CCC(C(C)(C)C)C2 (stereo unspecified),6,11*,0,-0.79,·,-1
COC(=O)C1C(=O)c2c([nH]c(C(=O)OC3CCCCC3)c2C)CC1C (stereo unspecified),·,5.2*,2,-0.36,0,·
COc1ccc(NC(=O)COC(=O)c2c3c(nc4ccccc24)CCCC3)cc1,·,3,-8,-2,·,·
Cc1cc(C(=O)COC(=O)c2ccccc2O)c(C)n1Cc1cccs1,9,2,·,0.38,-1,-9
Cc1c(C(=O)OCC(=O)NCc2ccc3c(c2)OCO3)cccc1[N+](=O)[O-],·,-1,·,-0.68,7,·
CCN(CC(=O)NC(C)C)C(=O)c1ccc(S(=O)(=O)N(C)c2ccccc2OC)cc1,-11,-3,11,0.77,0,11
CCOC(=O)C1=C(C)Nc2sc(C(=O)c3ccc(F)cc3)c(N)c2C1c1ccc(C(=O)OC)cc1 (stereo unspecified),·,1,·,-0.03,-4,·
CCOC(=O)C1=C(C)NC(=O)C(C(N)=O)C1c1ccccc1 (stereo unspecified),-41,-1,-17,0.46,-2,37*
O=C(Nc1ccc(Cc2ccncc2)cc1)C1CCC(N2C(=O)C3C4C=CC(C5CC45)C3C2=O)CC1 (stereo unspecified),86*,-2,-9,-1.2,-1,-87
COc1ccc(CCNC(=O)CSc2nc(O)c(C(C)C)c(=O)[nH]2)cc1OC,4,1,13,0.69,·,1
CCOc1ccc2c(c1)-c1c(ssc1=S)C(C)(C)N2C(=O)c1ccco1,·,-2,·,-1.1,91*[artifact],·
N#Cc1nc(COc2ccccc2)oc1N1CCCC1,-9,5.0*,·,-0.72,0,10
CCOC(=O)COc1ccc(/C=C2/SC(=Nc3ccccc3)N(Cc3cccnc3)C2=O)cc1OC,0,-2,·,-1.1,·,-2
Cn1c(SCCCC(=O)c2ccc(Br)cc2)nnc1-c1ccncc1,5,-2,0,0.67,0,-6
Cc1ccnc(NC(=O)COc2ccc3oc4c(c3c2)CCCC4)c1,5,5.2*,·,-0.78,·,-6
O=C(O)c1ccccc1-c1ccccc1C(=O)NCCCO,-33,-1,-16,0.04,·,37*
CC(C)(C)c1cnnn1-c1ccc(NC(=O)c2ccc3c(c2)OCO3)cc1,93*,0,-7,-0.71,-1,-93
COc1cc(NS(=O)(=O)c2ccc(C)cc2)ccc1-n1cnnn1,-5,6.3*,-8,0.07,-1,6
Cc1ccc(Cn2ccc(=O)c(Cc3c(Cl)cccc3Cl)c2C)cc1,90*,0,·,-1.8,-7,-90
C/C(=N/OC(=O)c1c(F)cccc1F)c1nccs1,-40,-1,·,0.68,0,39*
COc1ccc(NC(=O)CSc2nc3c(c(=O)[nH]2)CCC3)cc1OC,11,-1,·,1.1,0,-13
Cc1nc(C)c(C(=O)NNS(=O)(=O)c2ccccc2)s1,·,5.2*,·,-0.39,-10,·
O=C(/C=C/NNC(=O)c1ccccc1)c1ccc(Br)cc1,18,6.0*,-28,0.28,2,-16
CCOC(=O)c1oc2ccccc2c1NC(=O)c1cccc(OC)c1,0,2,1,-1.8,3,-2
COc1ccc(NC(=O)C(Sc2nnc(-c3ccncc3)n2-c2ccccc2C)c2ccccc2)cc1Cl (stereo unspecified),·,-4,·,-0.51,·,·
O=C(Nc1nc(-c2ccccc2)cs1)c1ccc(Br)o1,·,6.9*,·,-1.2,·,·
